# Measurements taken from PubChem BioAssay (NCI).
# This is part of a sample that, as a whole, favours compounds with a hit. Of some 83,000 tested, about 20% had one in any assay.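 Each cell line was grown in a 96-well plate and treated with one concentration of compound for 48 hours. Values below 10 were considered active.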 Values without a mark were called inactive. Calls of active or inactive are those of the source.
# Assays:
# Assay in all cases: NCI-60 one-dose screen, 48 h (100 = growth as untreated, 0 = no growth, -100 = all killed)
# Conditions in all cases: 10 µM unless noted
# [1] = system: HCT-15 colon
# [2] = system: HT29 colon
# [3] = system: SNB-75 CNS
# [4] = system: SNB-19 CNS
# [5] = system: U251 CNS
# [6] = system: PC-3 prostate
# [7] = system: SK-MEL-5 melanoma
# [8] = system: UACC-62 melanoma
# [9] = system: SK-MEL-28 melanoma
# [10] = system: LOX IMVI melanoma
SMILES,growth [1],growth [2],growth [3],growth [4],growth [5],growth [6],growth [7],growth [8],growth [9],growth [10]
COc1ccc(-c2nc3sc4c(c3c(=O)[nH]2)CCCCCC4)cc1,27.7%,14.3%,49.4%,66%,46.8%,70.2%,53.1%,24.6%,62.1%,
O=C1C(=O)c2c(nc3ccc(Cl)cn23)-c2ccccc21,-100% (active),-84.8% (active),-87.7% (active),-100% (active),-100% (active),-86.6% (active),-100% (active),-100% (active),-100% (active),-100% (active)
Cc1ccc(C(=O)Cc2ccccc2)c(O)c1,102%,110%,97.8%,95.4%,98.9%,99.8%,108%,90.4%,117%,98%
C[C@H]1c2cccc(O)c2C(O)=C2C(=O)[C@]3(O)C(O)=C(C(N)=O)C(=O)[C@@H](N(C)C)[C@@H]3[C@@H](O)[C@@H]21,31.2%,39.6%,47.3%,69.9%,33.1%,42.3%,9.29% (active),34.1%,65.4%,31.5%
O=C1CSC(c2ccccc2O)N1c1nnc(Cn2ccnc2)o1 (stereo unspecified),28.8%,86.2%,74.9%,86.3%,66.6%,64.6%,55.1%,77.4%,74.8%,56%
CCOc1cc(/C=C/C(=O)CC(=O)/C=C/c2ccc(OC(=O)CNc3nc4ccc(OC)cc4s3)c(OCC)c2)ccc1OC(=O)CNc1nc2ccc(OC)cc2s1,43.4%,-50.8% (active),34.1%,49%,15.7%,35.3%,30.1%,55.8%,39.5%,6.98% (active)
COc1cc(-c2nc3sc4c(c3c(=O)[nH]2)CCCCCC4)cc(OC)c1OC,24.8%,10.5%,-0.669% (active),21.2%,25.8%,38%,8.73% (active),19.1%,51.6%,
COc1cccc(-c2nc(-c3ccc(N)cc3)co2)c1,89.8%,87.2%,116%,113%,92.2%,98.2%,85.9%,90.3%,111%,97%
CC[C@@H](c1ccc(O)c(O)c1)[C@@H](CC)c1ccc(O)c(O)c1,58.1%,95.4%,82.4%,97.7%,89.9%,75.5%,91.4%,64.5%,87.1%,61%
CC(C)C[C@H](NC(=O)/C=C/Cn1ccc2ccccc2c1=O)B(O)O,67.5%,8.43% (active),50.2%,56.2%,55.8%,79.1%,23.5%,17%,50.8%,
OCc1n(Cc2ccc3ccccc3c2)cc[n+]1Cc1ccc2ccccc2c1,100%,36.6%,34.8%,44.5%,60%,37.8%,-28% (active),12.8%,24.9%,45.4%
Nc1ccc2c(c1)Cc1cc(Cl)c(Cl)cc1-2,51.5%,93.1%,84%,46.2%,34.6%,68.5%,43.4%,63.4%,78.6%,76.1%
CCOc1cc(/C=C/C(=O)C(C(=O)/C=C/c2ccc(OC(=O)CNc3nnc(C)s3)c(OCC)c2)C(=O)CNc2nnc(C)s2)ccc1OC(=O)CNc1nnc(C)s1,-60.1% (active),-100% (active),-15.8% (active),32.4%,-61.4% (active),-27.9% (active),-83.4% (active),-88.7% (active),-68.5% (active),-100% (active)
CCOC(=O)c1sc(NC(=O)COc2cccc(/C=C3\CCc4cc(OC)ccc4C3=O)c2)nc1C,56.5%,39.6%,99.3%,58.4%,41.1%,48.9%,44.1%,60.8%,103%,48.8%
COC(=O)[C@H](Cc1cn(C)cn1)NC(=O)[C@H](C)NC(=O)Nc1cc(C(F)(F)F)cc(C(F)(F)F)c1,37.7% [100 µM],-67.5% [100 µM] (active),-78.3% [100 µM] (active),-82.5% [100 µM] (active),-93.8% [100 µM] (active),-83.7% [100 µM] (active),-95.4% [100 µM] (active),-93% [100 µM] (active),-94.4% [100 µM] (active),-81% [100 µM] (active)
CC(=O)Nc1c(Cl)cc2c(c1Cl)Cc1ccccc1-2,99.9%,106%,94.7%,101%,92.4%,86.9%,97.3%,84.8%,124%,87.9%
CC1C(C)N(C(=O)CCl)c2ccccc2N1C(=O)CCl (stereo unspecified),-83.4% (active),-73.5% (active),-99.4% (active),8.21% (active),-93.4% (active),-36.6% (active),-70.4% (active),-76.8% (active),-45.9% (active),-81.2% (active)
CN(C)c1ccc(-c2nc3ncc(Br)cc3o2)cc1,115%,110%,103%,91%,100%,83.3%,99.8%,87.3%,120%,98.4%
O=C(NN1C(=O)c2cc(C(=O)O)c(C(=O)O)cc2C1=O)c1ccncc1,103%,108%,145%,106%,100%,84.6%,106%,92.3%,94.2%,109%
CC(=O)N1N=C(c2ccc3c(c2)OCO3)CC1c1c(C)nn(-c2ccccc2)c1N(C)Cc1ccccc1 (stereo unspecified),79.2%,49.8%,78.7%,64.8%,72.3%,34.3%,79.8%,49.5%,93.3%,86.5%
O=C(NC1CCCCC1)c1ccc(Nc2ncnc3c2cnn3-c2ccccc2)cc1,66.6%,70.2%,-20.3% (active),48.7%,40.2%,53.3%,75.4%,63.9%,62.2%,
COc1ccc(C2=NN(C=O)C(c3cccc(Nc4ccnc5cc(Cl)ccc45)c3)C2)cc1 (stereo unspecified),16.6%,4.88% (active),8.36% (active),40%,19.6%,22.8%,-21.5% (active),32.3%,50.6%,25%
O=C1NC(=S)S/C1=C\c1cc(Br)ccc1O,97.8%,119%,97.8%,107%,99.9%,104%,92.6%,84.8%,111%,100%
CC(=O)c1ccccc1NC(=O)C(C)(c1ccccc1)c1ccccc1,104%,91.1%,81.1%,97.1%,91.6%,66.8%,,70.9%,111%,81.8%
Cc1cc(C)c2c(N)c3cccc(C)c3nc2n1,10.4%,0.696% (active),10.4%,18.6%,17.4%,-4.42% (active),,-45.8% (active),-9.8% (active),1.49% (active)
CCN(CC)c1ccc(N=C2C=CC(=O)C=C2NC(C)=O)cc1,90.3%,104%,96.7%,116%,87.9%,83.6%,,93.2%,127%,80.8%
O=C(Nc1nc2c(C(F)(F)F)cccc2s1)c1cc(Cl)ccc1O,12.3%,0.653% (active),14%,10.2%,3.11% (active),,-46.7% (active),-37.3% (active),28.6%,5.52% (active)
O=[N+]([O-])c1cc([N+](=O)[O-])c(N2CCCC2)cc1NN=C(c1ccc(O)cc1)c1ccc(O)cc1,46.9%,78.2%,71.8%,37.3%,68.5%,,18.8%,63.1%,97.1%,41.6%
